These results are taken from PubChem BioAssay (NCATS).

Records with an inconclusive call do not appear. Where a call stands in place of a potency, no number is given. The source made the active and inactive calls. Calls follow the shape of the full dose curve; tested in HEK293 reporter line.
Potency is read from the fitted curve at half-maximal effect.

One experiment is described as follows: qHTS for Inhibitors of the Functional Ribonucleoprotein Complex (vRNP) of Lassa (LASV) Arenavirus: LASV Primary Screen - GLuc reporter signal (AID 1347082). Also: nearly all actives have a fitted effect of over 60% in size. The note with it: LASV minigenome vRNP, Gaussia luciferase reporter; series mostly up to 57.5 µM.
For `O=C(O)c1ccccc1NCCc1ccccc1`, the Potency result was “inactive”.
On to `C[C@H](NC(=O)Cc1cc(F)cc(F)c1)C(=O)N[C@@H]1C(=O)N(C)c2ccccc2-c2ccccc21`, for which the Potency result is “inactive”.
Turning to `Cc1cccc(C)c1NC(=O)c1ccc(N)cc1`, the Potency entry is “inactive”.
Turning to `Fc1ccc(Cl)cc1-c1nc(Nc2ccncc2)c2nccnc2n1`, the Potency entry is “inactive”.
Consider `Nc1ccc(S(=O)(=O)Nc2ccccc2)cc1`, for which the Potency entry is “inactive”.
Consider `CCOC(CN1C(=O)[C@](CC(=O)Nc2ccc(C)cc2)(NC(=O)Nc2ccc(C)cc2)c2ccccc21)OCC`, for which the Potency result was “inactive”.
On to `C#CC(C)(CC)OC(=O)c1ccccc1C(=O)O` (stereo not given), for which the Potency result was “inactive”.
As to `COc1cc(Oc2ccnc3cc(OC)c(OC)cc23)ccc1NC(=O)NC(C)c1nccs1` (stereo not given), the Potency result is “inactive”.
Same read-out and setting: for `C=CCNC(N)=S` the value was “inactive”.
Take `S=c1[nH]c2ccccc2s1`: the Potency entry was “inactive”.
Regarding `COc1nc(-c2ccc3c(c2)OCO3)n(-c2ccc(NC(=O)CSc3ccccc3)cc2)n1`, the Potency result is “inactive”.
As for `CCCCCCCCOc1ccc(C(=O)c2ccccc2)c(O)c1`, the Potency entry is “inactive”.
As to `CCC(=C(c1ccccc1)c1ccc(OCCN(C)C)cc1)c1ccccc1`, the Potency entry is “inactive”.
For `O=C(C=Cc1c(C(=O)O)[nH]c2cc(Cl)cc(Cl)c12)Nc1ccccc1`, the Potency result was “inactive”.
Regarding `CC(C)CCCC(C)CCCC(C)CCCCC(C)CCCC(C)CCCC(C)C` (stereo not given), the Potency entry is “inactive”.
For `Oc1cccc(-c2nc(N3CCOCC3)c3oc4ncccc4c3n2)c1`, the Potency was 993 nM (active).
Regarding `C[C@@H](N)C1CCC(C(=O)Nc2ccncc2)CC1` (stereo not given in full), the Potency result was “inactive”.
On the same count and under the same terms, as for `O=C(NO)c1ccccc1`, the entry is “inactive”.
As for `O=C(Nc1cccc(C2=NCCN2)c1)Nc1cccc(C2=NCCN2)c1`, the Potency result is “inactive”.
On to `O=C(O)[C@@H](c1ccc(OCc2ccc3ccccc3n2)cc1)C1CCCC1`, for which the Potency entry is “inactive”.
In the case of `O=C1CCCC2=C1C(c1[nH]ncc1Cl)N=C(Nc1nc3ccccc3o1)N2` (stereo not given), the Potency result is “inactive”.
Regarding `CC(C)(C)c1nnc(NS(=O)(=O)c2ccccc2)s1`, the Potency result was “inactive”.
`CCCCCCCCCCC(CO)CCCCCCCC` (stereo not given): the Potency result was “inactive”.

Another experiment can be described thus: qHTS for Inhibitors of the Functional Ribonucleoprotein Complex (vRNP) of Lassa (LASV) Arenavirus: Viability assay - alamar blue signal for LASV Primary Screen (AID 1347083). Also: nearly all actives have a fitted effect of over 80% in size. Particulars: cell viability, alamar blue fluorescence (LASV minigenome counter-screen); series mostly up to 57.5 µM. (In general: In qHTS, concentration-response curves come from the screen itself.)
For the compound `O=C(C=Cc1ccc(/C=C/C(=O)Nc2ccc(C3=NCCN3)cc2)cc1)Nc1ccc(C2=NCCN2)cc1`, the Potency result was “inactive”.
On to `CC1(C)CCC(c2ccc(Cl)cc2)=C(CN2CCN(c3ccc(C(=O)NS(=O)(=O)c4ccc(N[C@H](CCN5CCOCC5)CSc5ccccc5)c(S(=O)(=O)C(F)(F)F)c4)cc3)CC2)C1`, for which the Potency result is “inactive”.
For `Cc1[nH]nc2ccc(-c3cncc(OC[C@@H](N)Cc4ccccc4)c3)cc12`, the Potency was 172 nM (active).
As to `CN1C(=O)CC[C@H]1c1cccnc1`, the Potency result is “inactive”.
In the case of `COc1cc2c(cc1OC)C(=O)CC2`, the Potency entry is “inactive”.
Take `[O-][n+]1cccc(/C(Cl)=N/OC[C@@H](O)CN2CCCCC2)c1`: the Potency result was “inactive”.
`COc1ccc(-c2ccc3c(N4CCOC[C@H]4C)nc(N4CCOC[C@H]4C)nc3n2)cc1CO`: the Potency is 15.3 nM (active).
Same read-out and setting: as for `O=C1NS(=O)(=O)c2ccccc21`, the entry is “inactive”; as for `CCC(=O)N1CCN(c2ccc(-n3c(=O)ccc4cnc5ccc(-c6cnc7ccccc7c6)cc5c43)cc2C(F)(F)F)CC1`, 15.3 nM (active); as for `O=C(Nc1cccc(Cl)c1)Nc1ncc(CCNc2ncnc3ccsc23)s1`, “inactive”.
For the compound `Cc1cc(SCc2sc(-c3ccc(C(F)(F)F)cc3)nc2C)ccc1OCC(=O)O`, the Potency entry was “inactive”.
In the case of `NC(=O)c1ccc(I)c([N+](=O)[O-])c1`, the Potency result is “inactive”.
On the same count and under the same terms, as for `O=C1C(CCC(O)c2ccc(F)cc2)C(c2ccc(O)cc2)N1c1ccc(F)cc1` (stereo not given), the entry is “inactive”.
Regarding `CCN(CC)CCc1nc(-c2ccccc2)no1`, the Potency entry was “inactive”.
Take `O=C(O)c1ccc2cc(-c3ccc(O)c(C45CC6CC(CC(C6)C4)C5)c3)ccc2c1`: the Potency result is “inactive”.
Consider `O=S(c1cc(Cl)cc(Cl)c1O)c1cc(Cl)cc(Cl)c1O`, for which the Potency entry was “inactive”.
On the same count and under the same terms, for `O=C(O)c1ccccc1NCCc1ccccc1` the value was “inactive”; for `C[C@H](NC(=O)Cc1cc(F)cc(F)c1)C(=O)N[C@@H]1C(=O)N(C)c2ccccc2-c2ccccc21`, “inactive”; for `Cc1cccc(C)c1NC(=O)c1ccc(N)cc1`, “inactive”.
Regarding `Fc1ccc(Cl)cc1-c1nc(Nc2ccncc2)c2nccnc2n1`, the Potency entry was “inactive”.
As to `Nc1ccc(S(=O)(=O)Nc2ccccc2)cc1`, the Potency result was “inactive”.
Regarding `CCOC(CN1C(=O)[C@](CC(=O)Nc2ccc(C)cc2)(NC(=O)Nc2ccc(C)cc2)c2ccccc21)OCC`, the Potency result was “inactive”.
The same measure, in the same setting: for `C#CC(C)(CC)OC(=O)c1ccccc1C(=O)O` (stereo not given) the value was “inactive”.
With `COc1cc(Oc2ccnc3cc(OC)c(OC)cc23)ccc1NC(=O)NC(C)c1nccs1` (stereo not given), the Potency entry is “inactive”.
Still for that read-out and setting: as for `C=CCNC(N)=S`, the entry is “inactive”; as for `S=c1[nH]c2ccccc2s1`, “inactive”; as for `COc1nc(-c2ccc3c(c2)OCO3)n(-c2ccc(NC(=O)CSc3ccccc3)cc2)n1`, “inactive”.
